Jurkat autofluor = autofluorescence counter-screen for VLA-4 integrin assays | fluorescence ratio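 (tested at 10 µM compound in the well)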 | actives 0.61% (n = 24,000) | Jurkat cells, compound autofluorescence, flow cytometry; active compounds read high; 1 = vehicle-only cell background | AID 576;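 active means fluorescence ratio above 2.44, which is 1 plus 3 SD of all ratios; inconclusive means signal too bright to measure linearly, ratio around 10 or more; inactive means fluorescence ratio below 2.44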;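 further: green fluorescence of cells measured with 488 nm excitation and 530 nm emission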
VLA-4 antagonist = inhibitors of LDV-FITC ligand binding to Mn2+-activated human VLA-4 integrin; P13612; actives 0.2% (n = 24,000); inhibition, % at 10 µM (by protocol); Jurkat cells, LDV-FITC binding with Mn2+, flow cytometry; 100% = Mn2+-driven binding gain fully reversed;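 active means inhibition above 50%; inconclusive means compound itself fluorescent, judged against control cell fluorescence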
26S disassembly = blocks ATP-dependent breakdown of the yeast 26S proteasome. anti-FLAG beads, GFP-proteasome disassembly, flow cytometry. inhibition of disassembly, % (no concentration beside the values). actives 0.2% (n = 24,000). AID 751;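 active means inhibition of disassembly above about 33%, limit read from the data; inconclusive means likely self-fluorescent, control bead median signal at least 40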;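 further: higher percent means more bead fluorescence retained so stronger block of disassembly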
VLA-4 allo ag = allosterically activates the human VLA-4 integrin; Jurkat cells, LDV-FITC binding, flow cytometry; activation, % at 10 µM (by protocol); AID 528; 24,000 tested, under 10 active; P13612;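 active means fluorescent ligand binding to cells raised by more than 40% of the manganese-induced maximum; inconclusive means compound's own fluorescence above 85% of the ligand control signal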
Large screens that a line does not name were inactive. Hits are enriched below; roughly 1.1% of the tested compounds scored in any of these assays.

COc1ccc(CCN(C)CCCC(C#N)(c2ccc(OC)c(OC)c2)C(C)C)cc1OC (centres undefined)	26S disassembly inconclusive
CCCSc1nc(N)c(C#N)c(-c2ccc(C)cc2)c1C#N	none
CC1=C(C(=O)N2CCCCC2)C2(CCC(C)CC2)OC1=O (centres undefined)	none
C=CCn1c(=O)/c(=C/c2ccc(O)cc2)s/c1=C(/C#N)c1nnc2n1CCCCC2	Jurkat autofluor 3.69, VLA-4 antagonist inconclusive, VLA-4 allo ag inconclusive
Cc1ccc(S(=O)(=O)C2(C(=O)N3CCCCC3C)CC2)cc1 (centres undefined)	none
COc1ccccc1N1CSC2=C(C#N)C(c3ccc(SC)cc3)CC(=O)N2C1 (centres undefined)	VLA-4 antagonist inconclusive, VLA-4 allo ag inconclusive
O=C(NCCCn1ccnc1)c1cc(-c2ccc3c(c2)OCO3)on1	none
CC(=O)N1c2ccc(S(=O)(=O)CCC(=O)O)cc2CC1C (centres undefined)	VLA-4 antagonist 61.0
O=C(Cn1c(=O)n(CCCC(=O)NC2CCCC2)c(=O)c2ccccc21)NCCC1=CCCCC1	VLA-4 antagonist inconclusive
c1ccc(CCNc2nc3ccccc3n3nnnc23)cc1	Jurkat autofluor 9.24, VLA-4 antagonist inconclusive, VLA-4 allo ag inconclusive
COc1ccc(OC)c(C2C=C(c3ccc(C)c(C)c3)Nc3nnnn32)c1 (centres undefined)	Jurkat autofluor 3.64, VLA-4 antagonist inconclusive, VLA-4 allo ag inconclusive
O=C(CN1CCN(Cc2ccc(Cl)cc2)C1=O)NCCN1CCCC1	VLA-4 antagonist inconclusive, 26S disassembly 48.6, VLA-4 allo ag inconclusive
O=C(NCCN1CCOCC1)c1nn2c(c1Cl)NC(c1ccccc1)CC2C(F)(F)F (centres undefined)	none
CC1=C(C(=O)N2CCc3ccccc32)C2(CCC(C)CC2)OC1=O (centres undefined)	Jurkat autofluor 6.03, VLA-4 antagonist inconclusive, VLA-4 allo ag inconclusive
O=C(Cc1ccc(-n2cccc2)cc1)NCc1cccs1	none
CC1CC(C)CN(C(=O)Cn2c(=O)n(CCCCC(=O)NCc3ccco3)c(=O)c3ccccc32)C1 (centres undefined)	none
Cc1cccc(N2CCN(C(=O)C3CCCN(S(=O)(=O)c4cccc5cccnc45)C3)CC2)c1C (centres undefined)	none
Cc1nc2cc(Cl)c(Cl)cc2nc1C	Jurkat autofluor 3.08, VLA-4 antagonist inconclusive, VLA-4 allo ag inconclusive
CCOc1ccc(NC(=O)c2oc3ccccc3c2NC(=O)CC)cc1	VLA-4 antagonist inconclusive, VLA-4 allo ag inconclusive
CCOc1ccc(N(CC(=O)NCc2cccc(OC)c2)S(=O)(=O)c2c(C)noc2C)cc1	none
Cc1onc(-c2ccccc2)c1C(=O)NC(CC(=O)O)c1ccc(OC(C)C)cc1 (centres undefined)	VLA-4 antagonist 86.5
CC(C)N=c1cc2n(-c3ccc(Cl)cc3)c3ccccc3nc-2cc1Nc1ccc(Cl)cc1	Jurkat autofluor 3.9, VLA-4 antagonist inconclusive, VLA-4 allo ag inconclusive
CCOc1ccc(NC(=O)c2oc3ccccc3c2NC(=O)C(C)C)cc1	Jurkat autofluor 2.45, VLA-4 antagonist inconclusive, VLA-4 allo ag inconclusive
Cc1onc(-c2ccccc2)c1C(=O)NC(C)C	none
O=c1nc(N2CCCC2)nc(Nc2ccccc2)[nH]1	none
CCN(CC)c1ccc(C=N/C(C#N)=C(\N)C#N)cc1	Jurkat autofluor 5.9, VLA-4 antagonist inconclusive, 26S disassembly inconclusive, VLA-4 allo ag inconclusive
O=S1(=O)C=C(Sc2nc3cc(Cl)ccc3o2)c2ccccc21	Jurkat autofluor 9.62, VLA-4 antagonist inconclusive, VLA-4 allo ag inconclusive
Cn1c(C(=O)NCCCN2CCCC2=O)cc2c(=O)n3ccccc3nc21	none
COC(=O)c1ccc(C(=O)OC)c(NC(=O)c2ocnc2C)c1	none
CCCCCCOC(=O)C(C#N)c1nc2ccccc2nc1N1CCCCC1 (centres undefined)	none
CCN(CC)c1ccc(-c2c(C#N)c(N)nc(OC)c2C#N)cc1	Jurkat autofluor 8.16, VLA-4 antagonist inconclusive, 26S disassembly 56.7, VLA-4 allo ag inconclusive
Cn1c2ccccc2c(=O)n2c(=O)c3ccccc3cc12	none
CCc1ccc2nc(NC3=NCN(CCOC)CN3)nc(C)c2c1	VLA-4 antagonist inconclusive, VLA-4 allo ag inconclusive
COc1cccc2c1OC1(C)CC2NC(=O)N1c1cccc(C(=O)Nc2ccc3c(c2)OCCO3)c1 (centres undefined)	none
O=C(CCn1c(=O)oc2ccccc21)N1CCN(c2ccccc2F)CC1	none
CSc1cccc(NC(=O)CSc2nc3ccccc3o2)c1	none
CCNc1c2c3c(cccc3n(C)c1=O)C(=O)c1ccccc1-2	Jurkat autofluor 9.82, VLA-4 antagonist inconclusive, 26S disassembly 58.8, VLA-4 allo ag inconclusive
COc1cccc(C2=CC(c3cc(OC)ccc3OC)n3nnnc3N2)c1 (centres undefined)	none
Oc1cc(NCc2cccnc2)ccc1-c1nc2ccccc2o1	Jurkat autofluor 2.97, VLA-4 antagonist inconclusive, VLA-4 allo ag inconclusive
CCOC(=O)c1c(C)[nH]c(C(=O)Cn2c(=O)c3c(ncn3CC)n(Cc3ccccc3)c2=O)c1C	26S disassembly 70.0
COc1ccc(CNC(=O)CCCCCn2c(SCC#N)nc3cc4c(cc3c2=O)OCO4)cc1	none
CC(CCc1ccccc1)NC(=O)C1CCN(S(=O)(=O)c2cnc[nH]2)CC1 (centres undefined)	none
C=CCn1c(/N=C/c2ccc(N(C)C)cc2)nc2ccccc21	Jurkat autofluor 4.76, VLA-4 antagonist inconclusive, VLA-4 allo ag inconclusive
CCOc1cccc2cc(-c3csc(NC(=O)CCC(=O)N4CCN(C)CC4)n3)c(=O)oc12	none
Cc1ccc(-c2nc(NC(=O)CSc3nnnn3-c3ccccc3)ns2)cc1	VLA-4 antagonist 51.0
CNC(=O)c1cc2c(=O)n3cccc(C)c3nc2n1C	VLA-4 antagonist inconclusive, VLA-4 allo ag inconclusive
O=C(NCC12CC3CC(CC(C3)C1)C2)c1nn2c(c1Cl)NC(c1ccco1)CC2C(F)(F)F (centres undefined)	VLA-4 antagonist 55.0
CCCCNC(=O)C(C#N)c1nc2ccccc2nc1N1CCCC1 (centres undefined)	Jurkat autofluor 2.5, VLA-4 antagonist inconclusive, VLA-4 allo ag inconclusive
O=C1C(CCS(=O)c2ccccc2)C(=O)N(c2ccccc2)N1c1ccccc1 (centres undefined)	VLA-4 antagonist 57.7
O=c1[nH]c(Nc2ccccc2)cc2ccccc12	Jurkat autofluor 2.86, VLA-4 antagonist inconclusive, VLA-4 allo ag inconclusive
C=CCn1c(C(C)NC(=O)C(C)(C)C)nc2ccccc21 (centres undefined)	none
CCOC(=O)C1CCCN(c2c(Nc3cccc(C)c3)c(=O)c2=O)C1 (centres undefined)	none
O=C1c2ccccc2C(Nc2ccc(Cl)cn2)N1c1cccnc1 (centres undefined)	none
O=C(Cn1c(=O)oc2ccccc21)N1CCN(c2ccccc2)CC1	Jurkat autofluor 2.53, VLA-4 antagonist inconclusive, VLA-4 allo ag inconclusive
Cc1ccc(CCNC(=O)CN2C(=O)COc3ccccc32)cc1	VLA-4 antagonist 62.0
CC(C)(C)NC(=O)NC(=O)COc1ccccc1C#N	Jurkat autofluor 4.04, VLA-4 antagonist inconclusive, VLA-4 allo ag inconclusive
COc1cc(C2/C(=C(/O)c3ccc(F)cc3)C(=O)C(=O)N2CCCC(=O)O)ccc1O (centres undefined)	VLA-4 antagonist inconclusive
